± gives the standard deviation of the averaged measurements. The full ranking holds about 25,000 sequences; the median of “ln(normalized median fluorescence intensity)” is about 8.6, and the highest 2% start at about 10. Many of the other results were omitted from the sample, so the highest values are more common in it than they were.
Tested on: PfAP2-EXP AP2 domain (GST-tagged)
Assay: gcPBM binding intensity (ln(normalized median fluorescence intensity)); higher = stronger DNA binding
Summary of the method: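 DNA-binding domains from P. falciparum, fused to GST and produced in E. coli, were put on an Agilent 4 × 180k double-stranded probe array for 1 h in 1× PBS holding 1% milk, 0.2 mg/ml BSA, 0.5% salmon testes DNA and 0.03% Triton X-100. Probes were primer-extended, 36 bp long and drawn from intergenic genomic regions, with negative controls included. After Alexa488 anti-GST antibody detection and a 488 nm scan, binding intensity was set as the highest Masliner-normalised natural-log median intensity across replicate spots of either probe orientation.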

| Sequence | gcPBM binding intensity (ln) |
| --- | --- |
| AATATTTATTTTATATGTACATAATTTATTTTTAAT [XGTACX_site776] | 8.63 ± 0.32 |
| TTTTAAATAAATCATGCATGCACATATAATTATATT [TGCATGCA_site151] | 9.94 ± 0.33 |
| TTAAGATCCTAAAAAACACACAATTGTGAATAATAA [CACACA_site3872] | 8.69 ± 0.53 |
| ATATATATATATATATGTACTAATTAATATTTCGAG [XGTACX_site580] | 10.2 ± 0.47 |
| ATATATATATATATATGTACATACATATTGTTTGGT [XGTACX_site2284] | 10.3 ± 0.76 |
| CACAATACTTTCATCACACATATATATATATATATA [CACACA_site4677] | 10.1 ± 0.28 |
| AACATTATAAGACACACACACACATATATATATATA [CACACA_site8259] | 10.1 ± 0.39 |
| ACCTAATTTTTATATTGTACATAATATAATATATAT [XGTACX_site1715] | 8.66 ± 0.3 |
| AGGTAGTTCTGTATCACACACATATAAATATAAATA [CACACA_site7110] | 8.48 ± 0.4 |
| TATATAGTTTATATTTGTACATATAGACATTTATAA [XGTACX_site6414] | 8.23 ± 0.3 |
| TATAAAATAAAAGTAAATATATATATATATATATAT [TGCATGCA_negctrl_site208] | 10.1 ± 0.3 |
| ATCAAAGATAAATTTACACACATATAAATATAAATA [CACACA_site7409] | 8.44 ± 0.56 |
| TAATATTAATCCTAGTGTACATTAATTTATATGTAT [XGTACX_site3583] | 8.51 ± 0.45 |
| ATTTTTTATTGTTATAAAAAAAAAATTAAACAATTA [CACACA_negctrl_site1077] | 8.19 ± 0.46 |
| TCTGTAAAGTAATGGACACACAATATATCCATTTAT [CACACA_site1536] | 8.35 ± 0.35 |
| ATATATATATACATATGTACATATATATTTATACAT [XGTACX_site2463] | 9.64 ± 0.33 |
| ATTTTTTTATAAGAAAATTTCTAACGTTAAAAAAAA [CACACA_negctrl_site1367] | 8.38 ± 0.59 |
| GATCTATATATCATTACACACTTGAATTACTTAAAA [CACACA_site21] | 8.49 ± 0.36 |
| AAATATAAAAAAAATATATAATTTTTACATCGAATT [CACACA_negctrl_site544] | 8.24 ± 0.38 |

| Sequence | gcPBM binding intensity (ln) |
| --- | --- |
| TGTTTTTAAATTTAAATCAAAAAATAAAATAAAATA [GTGCAC_negctrl_site355] | 8.34 ± 0.48 |
| GCAAATATGTTGATATGTACATATATATATATATAT [XGTACX_site445] | 10.2 ± 0.45 |
| ATTATGTTAATAATATGTACATATATCTACATATAT [XGTACX_site7978] | 8.37 ± 0.33 |
| AAAACAAACAGACACACACACATATATATATATATA [CACACA_site3655] | 10.3 ± 0.21 |
| TATATATATATAATGTGTACACAAATATATATTATA [XGTACX_site8786] | 9.74 ± 0.23 |
| TATATATTGCCCTTCACACACACACCCATATATATA [CACACA_site2493] | 9.06 ± 0.42 |
| TTTTTTTTTTTTTCAAGTACATATATATATATATAA [XGTACX_site2098] | 8.44 ± 0.45 |
| AGTGAAATTTTAGTCACACAGTTTTATCTTTAAGAA [CACACA_site5202] | 8.12 ± 0.52 |
| CAACGATACAAAAAAGGTACACATATATATATATAT [XGTACX_site8688] | 10.2 ± 0.47 |
| ATAAAATTATATTTTGCATGCAGGCCTTTTTCTTAA [TGCATGCA_site1030] | 9.94 ± 0.14 |
| AAAAAAAACGGACACACACACATACAAAATATATAT [CACACA_site4910] | 8.7 ± 0.38 |
| TTGTAATATCTTGTCACACATATATATATATATATA [CACACA_site4937] | 10.2 ± 0.57 |
| CACTTAACACAAGAGTGTACACATATATATATATAT [XGTACX_site686] | 10.1 ± 0.53 |
| GAATCACTAATTTTTTTACACACCACAATTTAATTT [CACACA_site8311] | 8.94 ± 0.47 |
| AATTAGATACTAACAAGTACATATATATATATATAT [XGTACX_site2252] | 10.2 ± 0.26 |
| TTTTGGTTAATTCCCCCCATTACATTATGTCATGTC [CACACA_negctrl_site229] | 10.185 ± 0.007 |
| AAAAAAAATATACATACATGCATACATAAGTTTCTA [TGCATGCA_site998] | 8.49 ± 0.24 |
| TTTATTATCTTATTCACACACATATATATATATATA [CACACA_site2869] | 10.2 ± 0.41 |
| AACATAACAAAAAAAAAAAAAAATATATATATATAT [TGCATGCA_negctrl_site370] | 10.2 ± 0.41 |

| Sequence | gcPBM binding intensity (ln) |
| --- | --- |
| TATTTATTGTGATACTACTATTATTTTATGATTAAA [CACACA_negctrl_site284] | 8.44 ± 0.42 |
| AAAAATTAGAAACACACACACATATATATATATATT [CACACA_site1042] | 8.71 ± 0.22 |
| TATATATATATATACACACACACACCCATATATATA [CACACA_site2538] | 10.2 ± 0.24 |
| TTTTTTTTTTTTTTTTTTTATGTATACATATTTATA [TGCATGCA_negctrl_site234] | 8.28 ± 0.43 |
| AAAAAAAAAATTAAAACATGCATAAATAAATATATT [TGCATGCA_site866] | 8.73 ± 0.37 |
| ATATACACATTAATAACACACAATATGATAACAAAT [CACACA_site7670] | 8.79 ± 0.33 |
| TACATATACAGACACACACACACACCCCCACAAAAA [CACACA_site495] | 9.88 ± 0.52 |
| CAGACATATTAAAAGAGTACATATATATATATATAT [XGTACX_site1158] | 10.3 ± 0.28 |
| CATAAACTTTTTAACACACACTTATATATATATATA [CACACA_site4747] | 10.3 ± 0.23 |
| TATACACATATATAAACACACAAAAAAAAAAAAAAA [CACACA_site7041] | 8.19 ± 0.63 |
| TCATAAATTAAACAAACACACACGTTCTTTTATTTA [CACACA_site713] | 8.38 ± 0.33 |
| CATACACCCAGACACACACACATATATATATATATA [CACACA_site634] | 10.1 ± 0.44 |
| TTTTTTTTTTTGTTCACACATATACTTTTATTTTGG [CACACA_site4250] | 8.72 ± 0.47 |
| TTACAACAGAATGGTATTTTTTTATTTTAAAGAAAA [TGCATGCA_negctrl_site230] | 8.04 ± 0.38 |
| AACAGATAATATAAAAAAAAAAAAAAAAATAATTAA [GTGCAC_negctrl_site69] | 8.07 ± 0.53 |
| ACATGAATTTATATGTGTACTAACTATATTCTTAAA [XGTACX_site5966] | 8.27 ± 0.25 |
| AAATAAAATAAAATAAAATAAAATAAAATAAAATAA [XGTACX_negctrl_site142] | 8.49 ± 0.28 |
| AATTTTTAGTATATAACATAAAATAAAATAAAATAA [GTGCAC_negctrl_site696] | 8.47 ± 0.38 |

— the supplement of paper PMC11417369
